High-throughput results: PubChem BioAssay, The Scripps Research Institute Molecular Screening Center
PPARg SRC-2 ag: PPARgamma-driven SRC-2 recruitment agonism; PPARgamma LBD-SRC-2 recruitment, biochemical; hit rate 0.34% among 200,000; activation, % at 8 µM; P37231; in the data active = activation above about 22%
Target sequence (P37231 whole entry, looked up, the tested form may be a part): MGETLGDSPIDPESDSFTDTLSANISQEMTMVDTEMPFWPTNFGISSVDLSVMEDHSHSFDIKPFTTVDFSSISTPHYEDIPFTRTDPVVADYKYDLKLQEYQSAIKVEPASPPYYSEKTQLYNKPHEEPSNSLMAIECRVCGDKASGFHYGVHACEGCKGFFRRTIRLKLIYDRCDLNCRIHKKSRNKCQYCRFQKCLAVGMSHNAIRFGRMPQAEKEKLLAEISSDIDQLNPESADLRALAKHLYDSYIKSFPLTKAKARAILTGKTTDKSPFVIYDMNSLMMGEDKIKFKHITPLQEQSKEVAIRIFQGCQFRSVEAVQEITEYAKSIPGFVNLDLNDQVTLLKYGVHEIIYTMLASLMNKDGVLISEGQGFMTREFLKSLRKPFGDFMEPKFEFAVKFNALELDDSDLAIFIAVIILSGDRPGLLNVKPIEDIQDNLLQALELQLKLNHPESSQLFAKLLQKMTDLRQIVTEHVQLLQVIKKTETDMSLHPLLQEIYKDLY
TR-FRET SRC-2 ct: flags TR-FRET format artefacts in PPARgamma SRC-2 recruitment agonist screen. TR-FRET artefact counter-screen; stronger effect = higher value. TR-FRET ratio at 8 µM. hit rate 0.4% among 200,000
PPARg SRC1 recr: promotes SRC-1 coactivator recruitment by human PPARgamma | P37231 | PPARgamma-SRC-1 coactivator recruitment biochemical assay | activation, % at 8 µM | hit rate 0.41% among 200,000 | AID 631; in the data active = activation above about 19%
SRC3 TRFRET art: flags TR-FRET format artefacts in PPARgamma SRC-3 recruitment agonist screen; TR-FRET artefact counter-screen, PPARgamma/SRC-3 format; stronger effect = higher value; TR-FRET ratio at 8 µM; hit rate 0.39% among 99,000
SRC1 TRFRET art: TR-FRET artefact, counter-screen to PPARgamma/SRC-1 agonist assay. hit rate 0.34% among 99,000. TR-FRET detection artefact counter-screen, emission ratio; stronger effect = higher value. TR-FRET ratio at 8 µM; in the data active = TR-FRET ratio above about 2300
PPARg SRC-3 ag: promotes SRC-3 coactivator recruitment by human PPARgamma. P37231. biochemical PPARgamma/SRC-3 coactivator recruitment assay. activation, % at 8 µM. hit rate 0.26% among 200,000. AID 731; in the data active = activation above about 23%
Hits are given with their value; 0 = inactive; - = no result given. In the library only some 0.9% were active in any assay of this set; here they are far more common. Cut-off read from the data, not from the text of the source, unless noted: active = TR-FRET ratio above about 2000; inactive = the rest.

SMILES	PPARg SRC-2 ag	TR-FRET SRC-2 ct	PPARg SRC1 recr	SRC3 TRFRET art	SRC1 TRFRET art	PPARg SRC-3 ag
COc1ccc(N2CCN(C(=O)CC34CC5CC(CC(C5)C3)C4)CC2)c([N+](=O)[O-])c1	0	0	0	0	0	0
CC(C)(C)NC(=O)CSc1nc(O)cc(=O)n1-c1ccccc1F	0	0	0	-	-	29
Cc1nnc(NC(=O)c2cccc(S(=O)(=O)N3CCc4ccccc43)c2)s1	0	0	0	-	-	0
CCOc1ccc(CCNC(=O)CSc2nn(-c3ccc(C)c(Cl)c3)c(=S)s2)cc1OCC	0	0	30	0	2577	0
CN1CCC(=NNC(=O)c2cn(-c3ccccc3)nc2-c2ccccc2)CC1	0	0	0	0	0	0
O=C(CCCCCn1c(=S)[nH]c2cc3c(cc2c1=O)OCO3)N1CCN(Cc2ccccc2)CC1	0	0	0	-	-	0
COc1cc(NC(=O)c2cc(Cl)ccc2Cl)ccc1-c1cc2ccccc2oc1=O	0	2091	0	-	-	0
Cc1nnc(NC(=O)c2sc3ccccc3c2Cl)s1	0	0	0	-	-	0
O=c1c2ccccc2nc(-c2ccccc2)n1CCCN1CCOCC1	0	0	19	-	-	0
CCn1c(Sc2ccc([N+](=O)[O-])cn2)nnc1-c1ccco1	0	0	0	0	0	0
COc1ccc(-c2oc3ncnc(NCCCN4CCOCC4)c3c2-c2ccc(OC)cc2)cc1	0	0	0	-	-	0
Cc1ccc(-n2cc(S(=O)(=O)c3ccc(C)cc3)[nH]c2=O)cc1	0	0	0	0	0	0
Brc1ccccc1Cn1c(-c2cscn2)nc2ccccc21	0	0	0	-	-	0
O=C(Nc1cccc(NS(=O)(=O)c2ccc(S(=O)(=O)NC3CC3)cc2)c1)c1ccccn1	0	0	23	-	-	0
O=C1CC(c2ccc(F)cc2)C(n2cncn2)C(O)=C1C1NCCc2ccccc21 (stereo not drawn)	0	0	0	0	0	0
O=Cc1cccn1-c1ccc(O)cc1	0	0	0	0	0	0
CN(C)c1ccc(CN(C(=O)COc2ccc(Br)cc2)C2CCS(=O)(=O)C2)cc1 (stereo not drawn)	0	0	0	-	-	0
COc1ccc(NCCNc2ccc(OC)cc2)cc1	0	0	20	-	-	0
O=C(CC1CCCC1)Nc1ccc2c(c1)CCC2	57	0	0	-	-	0
CC(=O)Nc1ccc(S(=O)(=O)Nc2nc3ccccc3nc2Sc2nncn2C)cc1	0	2233	0	-	-	0
Cc1ccc(/C(O)=C2\C(=O)C(=O)N(c3cc(C)on3)C2c2cccc(Cl)c2)cc1 (stereo not drawn)	0	0	0	-	-	0
CC1CCCCN1C(=O)COc1ccc(F)cc1 (stereo not drawn)	0	0	0	0	0	0
O=C(c1ccccc1)N1CCSC1=S	0	0	0	-	-	0
O=C(Nc1ccc(N2CCCCC2)cc1)c1cncc(Br)c1	0	0	20	-	-	0
Cn1c(SCC(=O)Nc2cccc(Br)c2)nnc1-c1cc2ccccc2o1	0	0	31.2	-	-	0
SMILES	PPARg SRC-2 ag	TR-FRET SRC-2 ct	PPARg SRC1 recr	SRC3 TRFRET art	SRC1 TRFRET art	PPARg SRC-3 ag
CC(=O)Nc1ccc(N/C=C/C(=O)c2ccco2)cc1	0	0	0	-	-	0
Cc1cc2nnc(SCC(=O)Nc3cc(S(=O)(=O)N4CCOCC4)ccc3Cl)n2c2ccccc12	0	0	0	2297	0	0
CC(Cl)C(=O)c1c[nH]c2ccccc12 (stereo not drawn)	0	0	0	0	0	0
Cc1cc(/C=C2/C(=O)N(C)C(=S)N2C)c(C)n1C1CC1	22	0	0	0	0	0
C#CCN(C(=O)Nc1ccccc1)c1ccccc1	0	0	0	0	0	0
O=C(N1CCN(c2cccc(Cl)c2)CC1)C1(c2cccs2)CCOCC1	0	0	0	0	0	0
COc1ccc(C(=O)C2CCCN(C(=O)/C=C/c3ccccn3)C2)c(C)c1 (stereo not drawn)	0	0	0	0	0	0
Cc1cc(C)c(S(=O)(=O)NCCn2c(C)cc3ccccc32)c(C)c1	0	2078	0	-	-	0
COc1cnn(-c2ccccc2)c(=O)c1SCc1ccc(Cl)c(Cl)c1	0	0	0	-	-	0
O=C1c2ccccc2C(=O)C1c1ccc(O)cc1	0	0	21	0	0	0
COC(=O)c1ccc(C2/C(=C(\O)c3cccc(OC)c3)C(=O)C(=O)N2CCCN(C)C)cc1 (stereo not drawn)	0	0	0	0	0	0
COc1ccccc1-c1n[nH]c(=S)n1N	0	0	0	0	0	0
Cn1c(SCc2cccnc2)nc2c(c1=O)SCC2	0	2241	0	0	0	0
Nn1c(-c2ccco2)n[nH]c1=S	0	0	0	-	-	0
COC(=O)c1ccccc1NC(=O)c1cc(-c2ccc(O)cc2)on1	0	0	35	-	-	0
Cn1cc(/C=N/n2cnc3sc4c(c3c2=O)CCCC4)c2ccccc21	0	1972	0	-	-	0
Cc1ccc(-c2csc3ncnc(SCC(=O)NCc4ccc5c(c4)OCO5)c23)cc1	0	2614	0	-	-	0
Cc1cc2ccccc2n1CCNC(=O)Cc1ccccc1	0	0	0	-	-	0
COc1ccc(N2C(=O)c3ccccc3NC2c2ccc(OC)c(CSc3ccccn3)c2)cc1 (stereo not drawn)	0	2247	0	-	-	0
CCCn1cc(SCC(=O)Nc2ccc3c(c2)OCO3)c2ccccc21	0	0	0	-	-	0
O=c1/c(=C/c2ccc(O)c([N+](=O)[O-])c2)sc2nc3ccccc3n12	0	0	0	0	0	0
O=C(c1ccc(Cn2c(=S)[nH]c3ccc(N4CCOCC4)cc3c2=O)cc1)N1CCN(c2ccc(F)cc2)CC1	0	2803	0	3426	3474	0
O=c1c(Cl)nc2cc(Cl)ccc2n1CCNc1ncc(C(F)(F)F)cc1Cl	0	0	32	-	-	0
N#Cc1cc2c(nc1SCc1cccc(Cl)c1)CCCCC2	0	0	0	-	-	0
N#Cc1cnn(-c2nc(SCc3ccccc3)nc3sc4c(c23)CCCC4)c1N	0	2441	0	-	-	0
SMILES	PPARg SRC-2 ag	TR-FRET SRC-2 ct	PPARg SRC1 recr	SRC3 TRFRET art	SRC1 TRFRET art	PPARg SRC-3 ag
COc1ccc(/C=N/NC(=O)c2ccc(Br)cc2)c(OC)c1	0	0	0	0	0	0
COc1ccc2nc(SCC(=O)N3CCN(c4ccc(F)cc4)CC3)c(C#N)cc2c1	0	2728	0	-	-	0
O=C(COC(=O)c1ccc(Cl)c(S(=O)(=O)N2CCc3ccccc3C2)c1)Nc1ncc(Cl)cc1Cl	0	0	0	2156	0	0
O=S(=O)(NC(=S)NC1CCCCC1)c1ccc(Br)cc1	0	0	0	0	0	0
COc1cccc(NC(=S)/C(=C(\[O-])c2ccc(OC(F)F)cc2)[n+]2ccccc2)c1	0	1987	0	0	0	0
Cc1[nH]c2ccccc2c1C(=O)C(=O)NCCOc1ccccc1	23.9	0	0	0	0	0
